Several values for one entry are separate records, joined by “and”; a condition that tells them apart may be missing. Equal values may be shown once. About 1,200 (0.39%) of roughly 310,000 compounds were called active. No rule for the calls is given here. These entries were drawn from the full list. Entries with a potency or affinity are not part of this list.
biological target: Large T antigen (Simian virus 40) (UniProt P03070); assay: SV40 large T antigen inhibitors, biochemical (AID 1903); conditions: SV40 large T antigen ATPase/helicase inhibition assay; at 20 µM; hits give high values
Sequence (P03070 whole entry, looked up): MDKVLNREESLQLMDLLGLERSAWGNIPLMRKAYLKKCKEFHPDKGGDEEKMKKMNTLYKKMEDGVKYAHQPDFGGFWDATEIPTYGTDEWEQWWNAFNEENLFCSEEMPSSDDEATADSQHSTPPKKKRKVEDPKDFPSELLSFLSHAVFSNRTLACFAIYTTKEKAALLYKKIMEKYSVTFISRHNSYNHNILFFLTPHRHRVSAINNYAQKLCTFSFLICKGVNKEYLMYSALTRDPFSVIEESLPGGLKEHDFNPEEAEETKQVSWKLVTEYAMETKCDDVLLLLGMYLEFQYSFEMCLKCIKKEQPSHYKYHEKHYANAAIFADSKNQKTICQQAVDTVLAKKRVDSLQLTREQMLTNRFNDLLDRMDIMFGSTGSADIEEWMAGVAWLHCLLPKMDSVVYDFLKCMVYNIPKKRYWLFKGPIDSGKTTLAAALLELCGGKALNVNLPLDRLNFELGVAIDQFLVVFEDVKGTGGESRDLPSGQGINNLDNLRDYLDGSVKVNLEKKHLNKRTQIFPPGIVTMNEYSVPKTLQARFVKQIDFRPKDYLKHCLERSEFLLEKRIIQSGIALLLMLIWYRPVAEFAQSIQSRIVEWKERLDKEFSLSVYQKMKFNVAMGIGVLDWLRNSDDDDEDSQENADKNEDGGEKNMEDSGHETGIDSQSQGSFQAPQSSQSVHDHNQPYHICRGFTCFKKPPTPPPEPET

inhibition, inactive:
O=C(O)C1CC(=O)N(Cc2ccc(F)cc2)C1 (stereo not given) 0.55%
COc1ccc(NC(=O)CCNC(C)=O)cc1NS(=O)(=O)c1ccc(F)cc1 3.53%
CCc1ccccc1NC(=O)CNC(=O)CCc1nc2sc3c(c2c(=O)[nH]1)CCCC3 24.8%
Cc1cccc(C)c1N=Nc1c(C)cc(O)cc1C 12.6%
Cc1ccccc1C1N(c2nccs2)C(=O)C2CCCN21 (stereo not given) 12.4%
CCN(c1ccccc1)S(=O)(=O)c1cc(CN2C(=O)c3cccnc3C2=O)ccc1OC 13.8%
Cc1ccc(CNC(=O)/C=C/c2ccc(S(=O)(=O)N3CCOCC3)cc2)cc1 3.26%
NS(=O)(=O)c1cc(C(=O)OCC(=O)c2ccccc2)c(Cl)cc1Cl 2.42%
NCCCC[C@H](NC(=O)C1CCNCC1)c1nnc([C@@H](N)Cc2ccc(O)cc2)o1 2.89%
COc1ccc(N=C2NC(=O)/C(=C/c3ccc(O)c(OC)c3)S2)cc1 28.3%
O=C1N/C(=C/c2ccco2)C(=O)N1Cc1ccccc1F 11.4%
COc1cc(/C=C2\C(=O)N(C)C(=S)N2C)ccc1O 17.2%
COc1cc(/C=C2/SC(=Nc3ccc(O)cc3)NC2=O)ccc1O 37.7%
COc1ccc(C=C2C(=O)c3ccccc3C2=O)cc1O 36.2%
COc1cc(/C=C2\NC(=S)N(C)C2=O)ccc1OCc1ccccc1F 15.8%
COc1cc(C=C2C(=O)c3ccccc3C2=O)cc(OC)c1OC 6.63%
COC(=O)C1=C(C)N(CCc2ccccc2)C(=O)/C1=C\c1ccco1 10.5%
Cc1ccc(NC(=O)C2CCCN(c3nccc(C)n3)C2)c(C)c1 (stereo not given) 4.92%
Cc1sc2nc(CSCC(=O)Nc3c(F)cccc3F)[nH]c(=O)c2c1C 6.91%
COc1ccc(C(=O)Nn2c(C)nc3ccccc3c2=O)cc1OC -1.86%
Cc1ccc(NC(=O)CSc2ccc3nnc(CCNC(=O)c4ccccc4)n3n2)c(C)c1 9.38%
O=C(c1ccccc1F)N1CCN(C2CCC(c3ccccc3)CC2)CC1 (stereo not given) 18.6%
CC(C)(C)C(=O)NC(=O)Nc1ccccc1C(F)(F)F 2.7%
COC(=O)c1ccc(NC(=O)C2CCCN(S(C)(=O)=O)C2)cc1 (stereo not given) 3.57%
C=CCCN(C1CCCC1)S(=O)(=O)c1ccccc1Br 10.4%
O=C(Nc1nc2ccc(Cl)cc2s1)[C@@H]1CCCN1C(=O)c1cccs1 -3.98%
COC(=O)C1=C(C)N(Cc2ccc(C)cc2)C(=O)/C1=C\c1ccc(O)c(OC)c1 11.5%
Cc1c(N2C(=O)/C(=C\c3cccc4ccccc34)SC2=S)c(=O)n(-c2ccccc2)n1C 9.9%
CCOC(=O)C1=C(C)N(c2ccc(OC)cc2)C(=O)/C1=C\c1ccc(O)c(OCC)c1 28.2%
CCOC(=O)C1=C(C)N(c2ccc(C)cc2)C(=O)/C1=C\c1ccc(O)c(OC)c1 33.5%
CCOc1cc(/C=C2\C(=O)N(CCc3ccc(OC)c(OC)c3)C(C)=C2C(=O)OC)ccc1O 22.8%
Cc1c(N2C(=O)/C(=C/c3ccccc3)SC2=S)c(=O)n(-c2ccccc2)n1C 14.5%
Cc1[nH]c(=O)[nH]c(=S)c1C(=O)Nc1ccc(Cl)c(Cl)c1 -9.05%
CC1(C(=O)O)CCC(C(=O)Nc2ccc(F)cc2)C1(C)C (stereo not given) 17.4%
O=C1c2ccccc2S(=O)(=O)N1CCOc1ccc(F)cc1 6.69%
CCOc1ccc(CCNC(=O)COC(=O)C2=NNC(=O)CC2)cc1OCC 12.5%
COc1ccc2c(c1)C1CC(C)(NC(=O)C1S(=O)(=O)c1ccc(F)cc1)O2 (stereo not given) 22.9%
CCOC(=O)c1ccccc1NC(=O)c1cccc2c1C(=O)N(C1CCN(C(=O)OCC)CC1)C2 5.81% and 1.24%
CC[N+](C)(C)CCN(Cc1ccc(Cl)cc1)c1ccccn1 19.1%
COc1ccc(CN(CCN(C)C)c2ccccn2)cc1 11.2% and 4.35%
O=c1[nH]cc(N(CCO)CCO)c(=O)[nH]1 15.6%
O=C(/C=C/c1ccccc1)OCC(=O)N1CCN(c2ccccc2)CC1 8.9%
Cc1onc(C(=O)NCc2cccs2)c1[N+](=O)[O-] -0.94%
NC1=NC(=O)CC(C(=O)NCCc2ccccc2)S1 (stereo not given) 13.9%
N#CC(C(=O)Nc1ccc(Cl)cc1)=C1Nc2ccccc2N1 -0.845%
C/C(Nc1ccc(Cl)cc1)=C(/C#N)C(N)=O -6.59%
CCc1cc(C(=O)c2ccccc2OC)c(N)s1 12.7%
CCCCOC(=O)/C=C/c1ccc(OC(=O)OC)c(OC(=O)OC)c1 15.3%
COC(=O)/C=C/c1ccc2c(c1)OCO2 -5.42%
CCOc1ccc(NC(=S)N(Cc2ccc(Cl)cc2)Cc2ccco2)cc1 2.54%
O=C(CS(=O)(=O)Cc1ccccc1)N1CCc2ccccc2C1 9.06%
O=C1/C(=C\c2ccc(O)cc2)SC(=S)N1Cc1ccccc1 7.6%
O=C1N=C(N2CCN(c3ccccc3)CC2)S/C1=C/c1ccco1 12.4%
NN1C(=O)/C(=C\c2ccco2)SC1=S 45.2%
CCCSC1=N/C(=C\C=C\c2ccco2)C(=O)S1 73%
O=C1N=C(N2CCN(c3ccccc3)CC2)S/C1=C\c1ccco1 31.4%
Cc1ccc(N=C2NC(=O)/C(=C/C=C/c3ccco3)S2)cc1 21.2%
O=C1N=C(N2CCCC2C(=O)O)S/C1=C\c1ccco1 (stereo not given) 3.04%
O=C(CN1C(=O)S/C(=C\c2ccc(O)cc2)C1=O)c1ccccc1 16.6%
COc1ccccc1-c1noc(CCCC(=O)NC2CCCCC2)n1 29.8%
